PRC2 inh: EZH2/PRC2 methyltransferase inhibitors, primary screen, biochemical, DELFIA time-resolved fluorescence, single point | Histone-lysine N-methyltransferase EZH2 (Homo sapiens), Q15910 | PRC2 H3K27 methylation, DELFIA TRF, 1 h | inhibition, % at 12.5 µM | 57,000 tested, 0.35% active;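 active = mean inhibition of replicates at least 50% and every single replicate also reaching 50%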;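 note: dimethyl H3K27 on biotinylated H3 21-44 peptide detected by antibody; plate controls were median neutral control wells for no effect and median positive control wells for full effect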
Target sequence (Q15910 whole entry, looked up): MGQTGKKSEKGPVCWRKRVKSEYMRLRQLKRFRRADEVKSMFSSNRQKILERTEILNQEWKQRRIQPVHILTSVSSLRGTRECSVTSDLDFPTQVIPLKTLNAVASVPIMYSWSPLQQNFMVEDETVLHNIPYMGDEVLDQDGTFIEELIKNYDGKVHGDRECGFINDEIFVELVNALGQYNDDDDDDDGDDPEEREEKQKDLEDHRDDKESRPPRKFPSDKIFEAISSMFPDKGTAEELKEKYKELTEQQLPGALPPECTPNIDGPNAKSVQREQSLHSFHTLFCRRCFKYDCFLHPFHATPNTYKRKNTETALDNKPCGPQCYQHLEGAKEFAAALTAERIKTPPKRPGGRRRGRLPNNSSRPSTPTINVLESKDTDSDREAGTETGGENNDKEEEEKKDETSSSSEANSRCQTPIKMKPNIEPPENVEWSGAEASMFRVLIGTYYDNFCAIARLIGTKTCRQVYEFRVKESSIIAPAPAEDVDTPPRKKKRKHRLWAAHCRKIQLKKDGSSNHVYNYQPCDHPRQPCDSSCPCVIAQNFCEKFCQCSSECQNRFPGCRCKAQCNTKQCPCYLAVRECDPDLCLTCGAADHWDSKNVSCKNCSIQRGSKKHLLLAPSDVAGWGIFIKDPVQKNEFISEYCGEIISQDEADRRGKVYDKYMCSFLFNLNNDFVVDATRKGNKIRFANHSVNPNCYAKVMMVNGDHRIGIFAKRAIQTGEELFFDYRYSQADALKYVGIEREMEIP
Starred values were filed as active, the others as inactive. The entries come from a sample that favours hits as a whole.

SMILES	PRC2 inh
CC(C)CC(=O)O[C@@H]1OC=C(CO[C@@H]2O[C@H](CO)[C@@H](O)[C@H](O)[C@H]2O)[C@H]2C[C@H](O)[C@@](C)(O)[C@@H]12	10
O=c1c(O)c(-c2cc(O)c(O)c(O)c2)oc2cc(O)cc(O)c12	93*
CS(=O)(=O)N(CC(=O)Nc1ccc(C(F)(F)F)cc1)c1cccc(Br)c1	2
COc1cc(-c2oc3cc(O)cc(O)c3c(=O)c2OC2OC(CO[C@@H]3O[C@@H](C)[C@H](O)[C@@H](O)[C@H]3O)C(O)C(O)C2O)ccc1O (stereo partly drawn)	23
C[C@@H]1CN([C@H](C)CO)S(=O)(=O)c2ccc(Br)cc2O[C@H]1CN(C)Cc1cccc(C(=O)O)c1	1
COc1ccc(-c2nnc(SCc3ccc([N+](=O)[O-])c(OC)c3)n2-c2ccccc2)cc1	19
Cc1cc(C)cc(NC(=O)CSc2nnc(-c3ccncc3)n2C)c1	-9
CC1=NN(c2cc(Cl)cc(Cl)c2)C(=O)CC1	-6
O=C(O)C1CC(O)CN1S(=O)(=O)c1ccc(Cl)cc1 (stereo not drawn)	2
COc1c(OC)c(O)c2c(=O)c(O)c(-c3ccccc3)oc2c1OC	-30
COC(=O)[C@H](Cc1ccccc1)N1C(=O)O[C@H](Cc2ccccc2)[C@@H]1/C=C/C1CC1	56*
COC(=O)c1ccc(NC(=O)CCC(=O)c2ccc(OC)cc2)cc1	-1
Cc1sc(NC(=O)COc2ccc(Cl)cc2Br)c(C(N)=O)c1C	19
COc1cc2c(=O)c(-c3ccc(O)cc3)coc2cc1O[C@@H]1O[C@@H](C)[C@H](O)[C@@H](O)[C@H]1O	-20
COc1ccc(NC(=O)C(=O)NCc2cccnc2)cc1OC	8
CC(C)(C)/C=N/NC(=O)CCCCCCC(=O)NO	-4
CCn1c(SCC(=O)c2ccc(OC)cc2)nnc1-c1cc2cccc(OC)c2o1	-8
C[C@@H]1O[C@@H](O[C@@H]2CC[C@@]3(C)C(CC[C@]4(C)C3CC=C3[C@@H]5CC(C)(C)CC[C@]5(C(=O)O[C@@H]5O[C@H](CO)[C@@H](O)[C@H](O)[C@H]5O)CC[C@]34C)[C@]2(C)CO)[C@H](O)[C@H](O[C@@H]2OC[C@@H](O)[C@H](O)[C@H]2O)[C@H]1O (stereo partly drawn)	-5
COc1ccc(S(=O)(=O)n2nc(C)cc2C)cc1N(C)S(=O)(=O)c1ccccc1	7
Cc1cc(C)cc(N(CC(=O)O)S(C)(=O)=O)c1	1
O=C(CSc1nnnn1-c1ccc(F)cc1F)Nc1ccc2c(c1)OCCO2	9
O=C1c2ccccc2C(=O)N1CCCc1nc2c3c4c(sc3ncn2n1)CCCCC4	-10
CCCCCCCNS(=O)(=O)c1cccc2c(Cl)cccc12	41
CN(C(=O)CSc1nnc(-c2ccc([N+](=O)[O-])cc2)n1C)c1ccccc1	1
CC(C)CC#Cc1ccc2c(c1)O[C@@H](CN(C)Cc1ccc(F)cc1)[C@H](C)CN([C@H](C)CO)S2(=O)=O	6
SMILES	PRC2 inh
COc1cc(Br)c(/C=N/NC(=O)c2ccccc2O)cc1OC	67*
CCOc1ccc(NC(=S)Nc2sc3c(c2C(=O)OC)CCC3)c([N+](=O)[O-])c1	39
O=C(CCCCC(=O)N/N=C/c1ccc(-c2ccccc2)c(F)c1)NO	-12
OCCCc1nc2ccccc2n1Cc1c(F)cccc1Cl	-9
O=C1c2c(O)cc(O)cc2O[C@H](c2ccccc2)[C@H]1O	8
COc1cc(NC(=O)C(C)N2C(=O)C3CC=C(Cl)CC3C2=O)ccc1[N+](=O)[O-] (stereo not drawn)	2
O=C(CN1C(=O)C2C3CCC(C3)C2C1=O)Nc1cccc(C(=O)O)c1 (stereo not drawn)	6
CCCC#Cc1cnc2c(c1)C(=O)N([C@H](C)CO)C[C@H](C)[C@H](CN(C)C(=O)CN1CCOCC1)O2	95*
O=c1c(OC2OCC(O)C(O)C2O)c(-c2ccc(O)c(O)c2)oc2cc(O)cc(O)c12 (stereo not drawn)	99*
Clc1ccc(-n2c(SCc3nc4ccccc4s3)nnc2-c2cccs2)cc1	27
O=[N+]([O-])c1nn(-c2ccc(Cl)cc2)n(O)c1=NCC1CCCO1 (stereo not drawn)	7
O=C(CSc1ncn[nH]1)N(c1ccccc1)c1ccccc1	4
COC(=O)c1ccc(CSc2nnc(CN3CCOCC3)n2C)cc1	10
COC(=O)C1=CO[C@@H](O[C@@H]2O[C@H](CO)[C@@H](O)[C@H](O)[C@H]2O)[C@@H]2[C@@](C)(O)[C@@H](OC(=O)/C=C/c3ccc(OC)c(O)c3)C[C@]12O	52*
O=c1cc(-c2ccc(O)cc2)oc2c(C3OCC(O)C(O)C3O)c(O)c(C3OC(CO)C(O)C(O)C3O)c(O)c12 (stereo not drawn)	58*
CCCCCCCCc1ccc(-c2ccc(C(=O)O)cc2)cc1	72*
O=C(NO)c1cccc(C(=O)N/N=C/c2ccc3ccccc3c2)c1	6
O=C(CSc1n[nH]c(-c2ccc(Cl)cc2)n1)Nc1ccc(Br)c(Cl)c1	-4
CCc1ccccc1NC(=O)CSc1nnc(C)s1	22
COc1ccc(OCC(=O)Nc2ccc(NC(=O)c3ccco3)c(OC)c2)cc1	9
Cc1sc2ncn(CC(=O)Nc3c(C(C)C)cccc3C(C)C)c(=O)c2c1C	0
COC(=O)c1ccccc1NC(=O)c1ccc(COc2ccccc2)o1	53*
C[C@H](CO)N1C[C@H](C)[C@H](CN(C)Cc2ccc(C(=O)O)cc2)Oc2cc(/C=C/c3ccccc3)ccc2S1(=O)=O	52*
CCOC(=O)CSc1nc2c(c(=O)n1-c1ccccc1OC)C1(CCCC1)Cc1ccccc1-2	3
C[C@H](CO)N1C[C@H](C)[C@@H](CN(C)Cc2ccccc2)Oc2cc(/C=C/c3ccccc3)ccc2S1(=O)=O	-1
Cc1ccc(NC(=O)COc2ccccc2)c(NC(=O)C2CC2)c1	-5
O=C(CCCCCC(=O)Nc1ccccc1O)N/N=C/[C@H](O)[C@@H](O)[C@H](O)CO	-8
O=C(NCCCN1CCCC1=O)c1cc(-c2cccnc2)nc2ccc(Br)cc12	15
CCCC#Cc1cnc2c(c1)C(=O)N([C@H](C)CO)C[C@H](C)[C@@H](CN(C)C(=O)CN1CCOCC1)O2	10
